Assay results as given in PubChem BioAssay AID1159580 (chemical genetic matrix, 2015).
The campaign covered roughly 5,500 compounds. About 2,000 (36%) were called active. About 18% were inconclusive and are not listed. No stated cut-off is given here; in the data, active means normalized growth mostly below about 0.91 (no sharp cut-off); inconclusive means no clear call, values can overlap the other calls; inactive means mostly above about 0.92. Some of the results follow.

Test: chemical genetic growth profiling, strain panel (AID 1159580);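 further: tested at 20 µM; growth read once vehicle control cultures reached saturation at 30 °C; 1 = growth at the plate median or of vehicle wells; lower values mean less growth of the strain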
Settings: growth OD
[1] = S. cerevisiae deletion strains, locus YAR019C, strain CDC15, active compounds read low
[2] = S. cerevisiae deletion strains, locus YBL105C, strain PKC1, active compounds read low
[3] = S. cerevisiae deletion strains, locus YBR135W, strain CKS1, active compounds read low
[4] = S. cerevisiae deletion strains, locus YBR136W, strain MEC1, active compounds read low
[5] = S. cerevisiae deletion strains, locus YBR160W, strain CDC28, active compounds read low
[6] = S. cerevisiae deletion strains, locus YDL017W, strain CDC7, active compounds read low
[7] = S. cerevisiae deletion strains, locus YDL028C, strain MPS1, active compounds read low
[8] = S. cerevisiae deletion strains, locus YDL101C, strain DUN1, active compounds read low
[9] = S. cerevisiae deletion strains, locus YDL108W, strain KIN28, active compounds read low
[10] = S. cerevisiae deletion strains, locus YDL132W, strain cdc53, active compounds read low
[11] = S. cerevisiae deletion strains, locus YDL214C, strain PRR2, active compounds read low
[12] = S. cerevisiae deletion strains, locus YDR052C, strain DBF4, active compounds read low
[13] = S. cerevisiae deletion strains, locus YDR054C, strain cdc34, active compounds read low
[14] = S. cerevisiae deletion strains, locus YDR226W, strain ADK1, active compounds read low
[15] = S. cerevisiae deletion strains, locus YDR477W, strain SNF1, active compounds read low
[16] = S. cerevisiae deletion strains, locus YER123W, strain YCK3, active compounds read low
[17] = S. cerevisiae deletion strains, locus YER133W, strain GLC7, active compounds read low
[18] = S. cerevisiae deletion strains, locus YFL009W, strain cdc4, active compounds read low
[19] = S. cerevisiae deletion strains, locus YFL029C, strain CAK1, active compounds read low
[20] = S. cerevisiae deletion strains, locus YFR003C, strain YPI1, active compounds read low
[21] = S. cerevisiae deletion strains, locus YFR019W, strain FAB1, active compounds read low
[22] = S. cerevisiae deletion strains, locus YFR028C, strain CDC14, active compounds read low
[23] = S. cerevisiae deletion strains, locus YGR040W, strain KSS1, active compounds read low
[24] = S. cerevisiae deletion strains, locus YGR052W, strain FMP48, active compounds read low
[25] = S. cerevisiae deletion strains, locus YGR092W, strain DBF2, active compounds read low
[26] = S. cerevisiae deletion strains, locus YHR030C, strain SLT2, active compounds read low
[27] = S. cerevisiae deletion strains, locus YHR079C, strain IRE1, active compounds read low
[28] = S. cerevisiae deletion strains, locus YHR082C, strain KSP1, active compounds read low
[29] = S. cerevisiae deletion strains, locus YHR205W, strain SCH9, active compounds read low
[30] = S. cerevisiae deletion strains, locus YIL147C, strain SLN1, active compounds read low
[31] = S. cerevisiae deletion strains, locus YJL095W, strain BCK1, active compounds read low
[32] = S. cerevisiae deletion strains, locus YJL128C, strain PBS2, active compounds read low
[33] = S. cerevisiae deletion strains, locus YJL157C, strain FAR1, active compounds read low
[34] = S. cerevisiae deletion strains, locus YJR016C, strain ILV3, active compounds read low
[35] = S. cerevisiae deletion strains, locus YJR066W, strain TOR1 (second series), active compounds read low
[36] = S. cerevisiae deletion strains, locus YJR066W, strain TOR1, active compounds read low
[37] = S. cerevisiae deletion strains, locus YKL048C, strain ELM1, active compounds read low
[38] = S. cerevisiae deletion strains, locus YKL067W, strain YNK1, active compounds read low
[39] = S. cerevisiae deletion strains, locus YKL101W, strain HSL1, active compounds read low
[40] = S. cerevisiae deletion strains, locus YKL193C, strain SDS22, active compounds read low
[41] = S. cerevisiae deletion strains, locus YKL203C, strain TOR2, active compounds read low
[42] = S. cerevisiae deletion strains, locus YLR113W, strain HOG1, active compounds read low
[43] = S. cerevisiae deletion strains, locus YLR133W, strain CKI1, active compounds read low
[44] = S. cerevisiae deletion strains, locus YLR403W, strain SFP1, active compounds read low
[45] = S. cerevisiae deletion strains, locus YML070W, strain DAK1, active compounds read low
[46] = S. cerevisiae deletion strains, locus YMR001C, strain CDC5, active compounds read low
[47] = S. cerevisiae deletion strains, locus YMR205C, strain PFK2 (second series), active compounds read low
[48] = S. cerevisiae deletion strains, locus YMR277W, strain FCP1, active compounds read low
[49] = S. cerevisiae deletion strains, locus YNL006W, strain LST8, active compounds read low
[50] = S. cerevisiae deletion strains, locus YNL020C, strain ARK1, active compounds read low
[51] = S. cerevisiae deletion strains, locus YNL161W, strain CBK1, active compounds read low
[52] = S. cerevisiae deletion strains, locus YNL183C, strain NPR1, active compounds read low
[53] = S. cerevisiae deletion strains, locus YNL207W, strain RIO2, active compounds read low
[54] = S. cerevisiae deletion strains, locus YNL222W, strain SSU72, active compounds read low
[55] = S. cerevisiae deletion strains, locus YNL307C, strain MCK1 (second series), active compounds read low
[56] = S. cerevisiae deletion strains, locus YOL078W, strain AVO1, active compounds read low
[57] = S. cerevisiae deletion strains, locus YOL136C, strain PFK27, active compounds read low
[58] = S. cerevisiae deletion strains, locus YOR061W, strain CKA2, active compounds read low
[59] = S. cerevisiae deletion strains, locus YOR119C, strain RIO1, active compounds read low
[60] = S. cerevisiae deletion strains, locus YOR231W, strain MKK1, active compounds read low
[61] = S. cerevisiae deletion strains, locus YOR329C, strain SCD5, active compounds read low
[62] = S. cerevisiae deletion strains, locus YPL031C, strain PHO85, active compounds read low
[63] = S. cerevisiae deletion strains, locus YPL153C, strain RAD53, active compounds read low
[64] = S. cerevisiae deletion strains, locus YPL204W, strain HRR25, active compounds read low
[65] = S. cerevisiae deletion strains, locus YPL209C, strain IPL1, active compounds read low
[66] = S. cerevisiae deletion strains, locus YPL256C, strain CLN2, active compounds read low
[67] = S. cerevisiae deletion strains, locus YPR025C, strain CCL1, active compounds read low
[68] = S. cerevisiae deletion strains, locus YPR106W, strain ISR1, active compounds read low
[69] = S. cerevisiae deletion strains, locus YPR111W, strain DBF20, active compounds read low
[70] = S. cerevisiae deletion strains, strain NNK1, active compounds read low
[71] = S. cerevisiae deletion strains, strain TSCII, active compounds read low

Measured: normalized growth

CC(C)(C)c1ccc(C(=O)NNC(=S)Nc2ccc(Cl)cc2)cc1
active: [26] 0.731 | [66] 0.839
inactive: [1] 0.958 | [2] 0.978 | [3] 0.972 | [4] 0.974 | [5] 0.965 | [6] 0.983 | [7] 0.936 | [8] 0.978 | [9] 0.96 | [10] 0.971 | [11] 0.932 | [12] 0.986 | [13] 0.968 | [14] 0.954 | [15] 0.931 | [16] 0.895 | [17] 0.949 | [18] 0.937 | [19] 0.96 | [20] 0.98 | [21] 0.98 | [22] 0.957 | [23] 0.939 | [24] 0.974 | [25] 0.862 | [27] 0.916 | [28] 0.984 | [29] 0.904 | [30] 0.973 | [31] 0.898 | [32] 0.93 | [33] 0.953 | [34] 0.986 | [35] 0.845 | [36] 0.903 | [37] 0.996 | [38] 0.909 | [39] 0.91 | [40] 0.97 | [41] 1.01 | [42] 0.878 | [43] 0.938 | [44] 0.96 | [45] 0.921 | [46] 0.953 | [47] 0.933 | [48] 0.949 | [49] 0.981 | [50] 0.933 | [51] 0.986 | [52] 0.962 | [53] 0.971 | [54] 0.976 | [55] 0.896 | [56] 0.97 | [57] 0.919 | [58] 0.969 | [59] 0.964 | [60] 0.916 | [61] 0.983 | [62] 0.927 | [63] 0.873 | [64] 0.907 | [65] 0.968 | [67] 0.979 | [68] 0.984 | [69] 0.927 | [70] 0.997 | [71] 0.974

S=C(Nc1ccc(Cl)cc1)Nc1ccc(Cl)cc1
inactive: [1] 0.912 | [2] 0.915 | [3] 0.938 | [4] 0.928 | [5] 0.926 | [6] 0.921 | [7] 0.935 | [8] 0.96 | [9] 0.933 | [10] 0.927 | [11] 0.855 | [13] 0.912 | [14] 0.95 | [15] 0.861 | [16] 0.791 | [17] 0.828 | [18] 0.925 | [19] 0.92 | [20] 0.922 | [21] 0.864 | [22] 0.915 | [23] 0.847 | [24] 0.811 | [25] 0.703 | [27] 0.807 | [28] 0.902 | [29] 0.881 | [30] 0.926 | [31] 0.814 | [32] 0.903 | [33] 0.827 | [34] 0.922 | [35] 0.83 | [36] 0.772 | [37] 0.944 | [38] 0.853 | [39] 0.888 | [40] 0.926 | [41] 0.871 | [43] 0.839 | [44] 0.835 | [45] 0.825 | [46] 0.922 | [47] 0.871 | [48] 0.918 | [49] 0.937 | [50] 0.837 | [51] 0.918 | [52] 0.779 | [53] 0.893 | [54] 0.936 | [55] 0.783 | [56] 0.921 | [57] 0.848 | [58] 0.808 | [59] 0.878 | [60] 0.836 | [61] 0.923 | [62] 0.82 | [63] 0.845 | [64] 0.778 | [65] 0.923 | [67] 0.932 | [68] 0.931 | [69] 0.931 | [70] 0.932 | [71] 0.906
active: [12] 0.894 | [26] 0.662 | [42] 0.717 | [66] 0.819

O=C(NNC(=S)Nc1ccc(Cl)cc1)c1ncc(C(F)(F)F)cc1Cl
inactive: [1] 0.968 | [2] 0.99 | [3] 0.992 | [4] 0.985 | [5] 0.994 | [6] 0.989 | [7] 0.988 | [8] 0.985 | [9] 0.986 | [10] 0.966 | [11] 0.956 | [12] 0.991 | [13] 0.961 | [14] 0.982 | [15] 0.935 | [16] 0.863 | [17] 0.94 | [18] 0.975 | [19] 0.973 | [20] 0.991 | [21] 1 | [22] 0.984 | [23] 0.929 | [24] 0.942 | [25] 0.755 | [26] 0.901 | [27] 0.768 | [28] 1.08 | [29] 0.981 | [30] 0.972 | [31] 0.791 | [32] 0.971 | [33] 0.912 | [34] 0.974 | [35] 0.885 | [36] 1.01 | [37] 0.986 | [38] 0.95 | [39] 0.926 | [40] 0.984 | [41] 1.01 | [42] 0.886 | [43] 0.932 | [44] 0.91 | [45] 0.93 | [46] 0.986 | [47] 0.956 | [48] 0.966 | [49] 0.991 | [50] 0.929 | [51] 0.981 | [52] 0.854 | [53] 0.973 | [54] 0.979 | [55] 0.912 | [56] 0.972 | [57] 0.939 | [58] 0.925 | [59] 0.962 | [60] 0.843 | [61] 0.99 | [62] 0.901 | [63] 0.882 | [64] 0.86 | [65] 0.992 | [66] 0.875 | [67] 0.98 | [68] 0.987 | [69] 0.987 | [70] 0.995 | [71] 0.968

Cc1nn(-c2ccccc2)nc1C(=O)NNC(=S)Nc1ccc(Cl)cc1
active: S. cerevisiae deletion strains, locus YEL061C, strain CIN8, active compounds read low 0.866 | S. cerevisiae deletion strains, locus YJR075W, strain HOC1, active compounds read low 1.33 [resistant] | S. cerevisiae deletion strains, locus YLR039C, strain RIC1, active compounds read low 0.785 | S. cerevisiae deletion strains, locus YNL298W, strain CLA4 (second series), active compounds read low 0.835 | S. cerevisiae deletion strains, locus YNR030W, strain Alg12, active compounds read low 0.854 | S. cerevisiae deletion strains, locus YPL055C, strain LGE1, active compounds read low 0.814 | S. cerevisiae strains, strain wild type, active compounds read low 0.887
inactive: S. cerevisiae deletion strains, locus YAL013W, strain DEP1, active compounds read low 0.957 | S. cerevisiae deletion strains, locus YBR229C, strain ROT2, active compounds read low 0.983 | S. cerevisiae deletion strains, locus YCL061C, strain MRC1, active compounds read low 1.04 | S. cerevisiae deletion strains, locus YGR078C, strain PAC10, active compounds read low 0.991 | [26] 0.889 | S. cerevisiae deletion strains, locus YHR087W, strain rtc3, active compounds read low 0.988 | S. cerevisiae deletion strains, locus YJL187C, strain SWE1, active compounds read low 0.954 | S. cerevisiae deletion strains, locus YJR043C, strain POL32, active compounds read low 0.985 | S. cerevisiae deletion strains, locus YLR058C, strain SHM2 (second series), active compounds read low 1.01 | S. cerevisiae deletion strains, locus YLR085C, strain ARP6, active compounds read low 0.82 | S. cerevisiae deletion strains, locus YLR262C, strain YPT6, active compounds read low 0.858 | S. cerevisiae deletion strains, locus YML094W, strain GIM5, active compounds read low 0.904 | S. cerevisiae deletion strains, locus YMR263W, strain SAP30, active compounds read low 1.01 | S. cerevisiae deletion strains, locus YNL153C, strain GIM3, active compounds read low 1.04 | S. cerevisiae deletion strains, locus YNL322C, strain KRE1, active compounds read low 1.02 | S. cerevisiae deletion strains, locus YPL241C, strain CIN2, active compounds read low 0.929 | S. cerevisiae deletion strains, locus YPR135W, strain CTF4, active compounds read low 0.969
